Test [1] in a line: Human pregnane X receptor (PXR) small molecule agonists, qHTS cell viability counter screen (AID 1346977). Further: nearly all actives have a fitted effect of over 50% in size. Put shortly: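 PXR-Luc HepG2 cells in medium with 5% charcoal-stripped FBS were pre-incubated 5hr, then exposed to compounds for 24hr at 37C. Viability was read in the same wells by CellTiter-Fluor fluorescence, reagent added after 23hr with a 1hr incubation.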
For orientation: qHTS replaces the single test concentration by a dilution series.

Test [2] can be described thus: Caspase-3/7 induction in HepG2 cells by small molecules, qHTS assay (AID 1346978). Further: nearly all actives have a fitted effect of over 15% in size. Put shortly: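 Caspase-3/7 induction was measured by Caspase-Glo 3/7 luminescence (30 min, room temperature) after a 17 hr compound exposure of wild-type HepG2 cells seeded at 2,000 per well and pre-incubated 5 hr.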
Test [3] is described as follows: Caspase-3/7 induction in CHO-K1 cells by small molecules, qHTS cell viability counter screen (AID 1346979). Further: nearly all actives have a fitted effect of over 35% in size. Summed up:
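Wild-type CHO-K1 cells were seeded at 1,500 per well, rested 5hr at 37 C, then exposed to compounds in DMSO. After 16hr, CellTiter-Fluor reagent was added and fluorescence read 1hr later as the viability measure.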

A short description of test [4]: Caspase-3/7 induction in CHO-K1 cells by small molecules, qHTS assay (AID 1346980). Further: nearly all actives have a fitted effect of over 15% in size. Put shortly:
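Luminescent Caspase-Glo 3/7 read (30min, room temperature) quantified apoptosis induction. Cells were wild-type CHO-K1, treated with compound for 17hr at 37 C and 5% CO2.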

A short description of test [5]: Caspase-3/7 induction in HepG2 cells by small molecules, qHTS cell viability counter screen (AID 1346981). Further: series mostly up to about 92 µM; nearly all actives have a fitted effect of over 30% in size. Summed up:
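CellTiter-Fluor fluorescence measured viability in the same wells used for Caspase-Glo 3/7. HepG2 (wild type) at 2,000 cells/well were pre-incubated 5 hr, dosed, and given reagent at 16 hr, with 1 hr further at 37C.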

Test [6] deals with Nuclear receptor subfamily 1 group I member 2 (Homo sapiens) (UniProt O75469). Kind of test: Human pregnane X receptor (PXR) small molecule agonists, qHTS assay (AID 1346982). Further: nearly all actives have a fitted effect of over 35% in size. Further: potency means the concentration at half of the fitted maximal effect. Put shortly:
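Agonist mode: luminescence from ONE-Glo after 24 h compound exposure at 37C in HepG2 cells carrying hPXR-responsive CYP3A4 luciferase, plated in charcoal-stripped serum medium 5 h beforehand.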

The target of test [7] is Cytochrome P450 2C19 (Homo sapiens) (UniProt P33261). The test can be described thus: Cytochrome P450 Family 2 Subfamily C Member 19 (CYP2C19) small molecule antagonists: luciferase reporter qHTS assay (AID 1671197). Further: nearly all actives have a fitted effect of over 65% in size. Further: potency means the concentration at half of the fitted maximal effect. Summed up:
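Enzyme-substrate mix with proluciferin substrate (P450-Glo CYP2C19 system) preincubated with compounds 10 min at room temperature; NADPH regeneration solution added, 37C for 1 h; detection reagent stops reaction, luminescence read after 20 min. Ketoconazole positive control.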
On the technique in general: In a reporter assay the amount or activity of a reporter protein is the signal.

The target of test [8] is Cytochrome P450 2C9 (Homo sapiens) (UniProt P11712). Kind of test: Cytochrome P450 Family 2 Subfamily C Member 9 (CYP2C9) small molecule antagonists: luciferase reporter qHTS assay (AID 1671198). Further: nearly all actives have a fitted effect of over 50% in size. Further: potency means the concentration at half of the fitted maximal effect. Put shortly:
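Enzyme-substrate mix preincubated with compound 10 min at room temperature; reaction started with NADPH regeneration solution, 1 h 37C. Luminescent luciferin product read after 20 min detection reagent.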

Test [9] has as its target Cytochrome P450 1A2 (Homo sapiens) (UniProt P05177). Kind of test: Cytochrome P450 Family 1 Subfamily A Member 2 (CYP1A2) small molecule antagonists: luciferase reporter qHTS assay (AID 1671199). Further: nearly all actives have a fitted effect of over 50% in size. Further: potency means the concentration at half of the fitted maximal effect. Summed up: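 Luminescence from luciferin formed by CYP1A2 from a proluciferin substrate, read 20 min after detection reagent. Compound was pre-incubated 10 min with enzyme-substrate, and reaction started with NADPH regeneration solution for 1 h at room temperature; furafylline control.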

Test [10] deals with Voltage-gated inwardly rectifying potassium channel KCNH2 (Homo sapiens) (UniProt Q12809). The test can be described thus: Human Ether-a-go-go-Related Gene (hERG) channel small molecule antagonists: fluorescence cell-based qHTS assay (AID 1671200). Further: nearly all actives have a fitted effect of over 50% in size. Further: potency means the concentration at half of the fitted maximal effect. Summed up: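 U2OS cells expressing the channel were plated at 1000 cells/well, incubated overnight at 37 C, then loaded with FluxOR II thallium-sensitive dye for 1 h at room temperature in the dark, with a further 10 min at room temperature before stimulation.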
For orientation: The hERG channel carries a current that helps repolarise heart muscle cells.

Test [11] concerns the target Cytochrome P450 3A4 (Homo sapiens) (UniProt P08684). The test can be described thus: Cytochrome P450 Family 3 Subfamily A Member 4 (CYP3A4) small molecule antagonists: luciferase reporter qHTS assay (AID 1671201). Put shortly:
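P450-Glo CYP3A4 system with proluciferin substrate; compounds preincubated 10 min RT with enzyme-substrate mix, then NADPH regeneration added for 1 h RT. Detection reagent 20 min, luminescence read as relative luminescence units.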

The target in test [12] is Nuclear receptor subfamily 1 group I member 2 (Rattus norvegicus) (UniProt Q9R1A7). The test can be described thus: Rat pregnane X receptor (rPXR) activation by small molecules, qHTS assay (AID 1346983). Further: nearly all actives have a fitted effect of over 20% in size. Conditions: rPXR luciferase reporter cells, One-Glo luminescence, 24 h; max activation: stronger effect = higher value. Put shortly:
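Luminescent readout (One-Glo luciferase, 30 min room temperature) followed 24 hr compound treatment at 37 C of rPXR cells plated 2,000 per well and preincubated 5hr; qHTS format with compounds delivered in DMSO.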

In test [13] the target is Nuclear receptor subfamily 1 group I member 2 (Homo sapiens) (UniProt O75469). Kind of test: CYP3A4 induction through human pregnane X receptor (PXR) by small molecules, qHTS assay (AID 1346984). Further: nearly all actives have a fitted effect of over 40% in size. Put shortly: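 Read-out is luminescence after One-Glo addition, following a 3 hr, 37C incubation with Luciferin-IPA CYP3A4 substrate (3uM final). Before that, compounds were on DPX-2 cells (HepG2 co-transfected with PXR element plus CYP3A4-promoter luciferase) for 24 hr at 37C.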

The target is the same in test [14]. Kind of test: Human pregnane X receptor (PXR) activation by small molecules, qHTS assay (AID 1346985). Further: nearly all actives have a fitted effect of over 40% in size. Put shortly: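 DPX-2 cells (HepG2 co-transfected with a PXR response element and a CYP3A4-promoter luciferase construct) were seeded at 2,000 per well, rested 5 hr at 37C, then exposed to DMSO-dissolved compounds for 24 hr. Activation was read as luciferase luminescence.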

Test [15] has as its target Cytochrome P450 2D6 (Homo sapiens) (UniProt P10635). Kind of test: Cytochrome P450 Family 2 Subfamily D Member 6 (CYP2D6) small molecule antagonists: luciferase reporter qHTS assay (AID 1671196). Summed up:
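CYP2D6 activity was followed as luminescence from its luciferin product after a 1 h NADPH-driven reaction at room temperature. Enzyme-substrate mix and compound were pre-incubated for 10 min, and the signal was read 20 min after adding detection reagent.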

Where “and” joins values, the source holds several entries; their conditions need not be identical. Equal values may be shown once. Results filed as inconclusive are left out. Where a structure was tested more than once in an assay, its records may differ in their call. Calls of active or inactive are those of the source. The call rests on the fitted dose curve; in most records, active means well fitted curve in the direction sought with a large enough effect in the repeat runs; inconclusive means weak or mixed curves; inactive means no such curve, though single readings can be large; an effect the other way counts as inactive or inconclusive.
On the % scale 0 is the no-effect control and ±100 the full control effect.

Nuclear receptor subfamily 1 group I member 2 (Homo sapiens), sequence (O75469 whole entry, looked up): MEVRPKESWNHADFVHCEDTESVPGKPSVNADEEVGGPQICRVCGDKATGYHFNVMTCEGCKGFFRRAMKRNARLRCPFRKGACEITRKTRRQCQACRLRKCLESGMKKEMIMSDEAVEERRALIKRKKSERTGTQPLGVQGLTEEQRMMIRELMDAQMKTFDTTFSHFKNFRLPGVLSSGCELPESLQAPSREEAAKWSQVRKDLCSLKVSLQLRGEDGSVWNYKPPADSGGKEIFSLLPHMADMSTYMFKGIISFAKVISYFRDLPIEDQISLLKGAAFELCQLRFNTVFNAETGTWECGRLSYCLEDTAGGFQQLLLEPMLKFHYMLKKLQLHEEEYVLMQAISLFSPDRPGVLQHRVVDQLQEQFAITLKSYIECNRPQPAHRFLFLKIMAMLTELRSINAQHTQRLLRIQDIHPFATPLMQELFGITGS
Voltage-gated inwardly rectifying potassium channel KCNH2 (Homo sapiens), sequence (Q12809 whole entry, looked up): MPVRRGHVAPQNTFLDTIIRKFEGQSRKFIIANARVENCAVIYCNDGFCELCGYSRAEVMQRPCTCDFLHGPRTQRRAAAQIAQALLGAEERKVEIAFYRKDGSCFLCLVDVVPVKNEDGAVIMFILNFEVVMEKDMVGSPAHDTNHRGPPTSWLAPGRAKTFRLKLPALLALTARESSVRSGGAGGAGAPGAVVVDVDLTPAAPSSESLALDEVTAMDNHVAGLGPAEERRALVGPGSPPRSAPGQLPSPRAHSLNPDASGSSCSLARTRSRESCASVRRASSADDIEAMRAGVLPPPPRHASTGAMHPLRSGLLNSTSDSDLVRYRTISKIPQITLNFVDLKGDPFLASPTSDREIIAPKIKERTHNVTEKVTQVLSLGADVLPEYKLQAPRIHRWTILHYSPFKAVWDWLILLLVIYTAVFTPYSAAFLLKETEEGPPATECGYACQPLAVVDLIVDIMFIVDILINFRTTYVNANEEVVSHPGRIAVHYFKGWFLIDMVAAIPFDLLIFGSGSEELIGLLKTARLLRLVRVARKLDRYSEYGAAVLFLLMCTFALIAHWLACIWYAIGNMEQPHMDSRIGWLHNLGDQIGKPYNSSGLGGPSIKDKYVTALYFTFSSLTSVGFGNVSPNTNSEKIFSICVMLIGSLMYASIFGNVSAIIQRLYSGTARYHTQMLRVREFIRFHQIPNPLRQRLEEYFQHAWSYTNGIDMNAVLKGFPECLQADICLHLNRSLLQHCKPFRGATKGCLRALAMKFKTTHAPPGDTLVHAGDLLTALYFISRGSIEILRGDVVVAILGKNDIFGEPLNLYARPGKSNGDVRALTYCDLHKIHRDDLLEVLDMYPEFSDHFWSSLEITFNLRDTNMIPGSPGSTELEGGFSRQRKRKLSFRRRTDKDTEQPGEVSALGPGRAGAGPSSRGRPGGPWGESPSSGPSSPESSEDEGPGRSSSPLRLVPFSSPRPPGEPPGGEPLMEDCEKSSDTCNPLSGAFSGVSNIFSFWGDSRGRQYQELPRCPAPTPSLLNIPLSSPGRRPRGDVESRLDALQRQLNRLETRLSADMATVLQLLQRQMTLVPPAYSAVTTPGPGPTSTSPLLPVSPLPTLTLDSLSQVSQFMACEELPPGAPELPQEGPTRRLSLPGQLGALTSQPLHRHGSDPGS
Cytochrome P450 2D6 (Homo sapiens), sequence (P10635 whole entry, looked up): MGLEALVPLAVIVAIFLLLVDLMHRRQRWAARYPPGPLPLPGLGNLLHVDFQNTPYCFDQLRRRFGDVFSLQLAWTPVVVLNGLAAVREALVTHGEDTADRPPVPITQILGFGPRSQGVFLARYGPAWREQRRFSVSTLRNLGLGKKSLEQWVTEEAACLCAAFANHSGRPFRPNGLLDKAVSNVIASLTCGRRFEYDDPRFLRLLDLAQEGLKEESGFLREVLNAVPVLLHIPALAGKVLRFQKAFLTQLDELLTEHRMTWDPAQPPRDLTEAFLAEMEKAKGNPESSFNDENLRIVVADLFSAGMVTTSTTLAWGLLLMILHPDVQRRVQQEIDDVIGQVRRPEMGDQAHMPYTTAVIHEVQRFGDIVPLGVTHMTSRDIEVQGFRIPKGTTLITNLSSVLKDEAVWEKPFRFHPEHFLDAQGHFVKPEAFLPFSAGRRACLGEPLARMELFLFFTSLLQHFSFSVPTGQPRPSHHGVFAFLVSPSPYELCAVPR
Cytochrome P450 2C9 (Homo sapiens), sequence (P11712 whole entry, looked up): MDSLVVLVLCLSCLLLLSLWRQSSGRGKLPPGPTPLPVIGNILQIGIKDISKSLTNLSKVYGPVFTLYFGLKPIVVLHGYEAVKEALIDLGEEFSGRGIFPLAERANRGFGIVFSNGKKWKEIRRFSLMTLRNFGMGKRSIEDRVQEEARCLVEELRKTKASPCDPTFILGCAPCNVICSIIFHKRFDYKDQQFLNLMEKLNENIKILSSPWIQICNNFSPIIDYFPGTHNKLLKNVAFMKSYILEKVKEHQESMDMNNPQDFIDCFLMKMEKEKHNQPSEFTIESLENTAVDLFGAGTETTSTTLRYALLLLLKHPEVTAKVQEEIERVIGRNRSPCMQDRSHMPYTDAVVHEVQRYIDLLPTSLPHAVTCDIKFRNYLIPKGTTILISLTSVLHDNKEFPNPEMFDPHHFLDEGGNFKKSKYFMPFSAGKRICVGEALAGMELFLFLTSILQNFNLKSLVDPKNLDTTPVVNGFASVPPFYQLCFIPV
Cytochrome P450 2C19 (Homo sapiens), sequence (P33261 whole entry, looked up): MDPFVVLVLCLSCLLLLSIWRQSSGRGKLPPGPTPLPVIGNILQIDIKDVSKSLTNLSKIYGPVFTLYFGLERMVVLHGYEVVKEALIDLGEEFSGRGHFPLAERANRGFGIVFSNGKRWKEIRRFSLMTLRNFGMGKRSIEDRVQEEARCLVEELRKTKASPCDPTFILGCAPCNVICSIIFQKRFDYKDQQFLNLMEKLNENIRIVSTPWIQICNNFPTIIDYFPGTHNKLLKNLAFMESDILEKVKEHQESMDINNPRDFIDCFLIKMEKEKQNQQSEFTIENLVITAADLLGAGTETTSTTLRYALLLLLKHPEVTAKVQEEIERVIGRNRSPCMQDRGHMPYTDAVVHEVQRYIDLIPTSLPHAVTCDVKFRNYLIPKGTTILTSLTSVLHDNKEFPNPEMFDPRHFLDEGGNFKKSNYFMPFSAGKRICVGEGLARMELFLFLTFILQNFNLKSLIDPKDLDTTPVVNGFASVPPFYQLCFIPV
Nuclear receptor subfamily 1 group I member 2 (Rattus norvegicus), sequence (Q9R1A7 whole entry, looked up): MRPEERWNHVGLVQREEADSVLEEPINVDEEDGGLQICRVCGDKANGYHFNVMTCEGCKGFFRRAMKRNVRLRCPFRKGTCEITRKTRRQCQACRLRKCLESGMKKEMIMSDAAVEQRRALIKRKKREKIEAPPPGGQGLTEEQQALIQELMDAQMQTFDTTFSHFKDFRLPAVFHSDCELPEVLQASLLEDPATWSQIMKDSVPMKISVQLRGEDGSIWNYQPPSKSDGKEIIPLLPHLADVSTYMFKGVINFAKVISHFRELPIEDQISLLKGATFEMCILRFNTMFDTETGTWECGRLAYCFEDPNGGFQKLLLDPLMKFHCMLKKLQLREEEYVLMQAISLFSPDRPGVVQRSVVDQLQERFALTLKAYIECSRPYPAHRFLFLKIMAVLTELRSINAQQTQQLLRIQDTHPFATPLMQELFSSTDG
Cytochrome P450 1A2 (Homo sapiens), sequence (P05177 whole entry, looked up): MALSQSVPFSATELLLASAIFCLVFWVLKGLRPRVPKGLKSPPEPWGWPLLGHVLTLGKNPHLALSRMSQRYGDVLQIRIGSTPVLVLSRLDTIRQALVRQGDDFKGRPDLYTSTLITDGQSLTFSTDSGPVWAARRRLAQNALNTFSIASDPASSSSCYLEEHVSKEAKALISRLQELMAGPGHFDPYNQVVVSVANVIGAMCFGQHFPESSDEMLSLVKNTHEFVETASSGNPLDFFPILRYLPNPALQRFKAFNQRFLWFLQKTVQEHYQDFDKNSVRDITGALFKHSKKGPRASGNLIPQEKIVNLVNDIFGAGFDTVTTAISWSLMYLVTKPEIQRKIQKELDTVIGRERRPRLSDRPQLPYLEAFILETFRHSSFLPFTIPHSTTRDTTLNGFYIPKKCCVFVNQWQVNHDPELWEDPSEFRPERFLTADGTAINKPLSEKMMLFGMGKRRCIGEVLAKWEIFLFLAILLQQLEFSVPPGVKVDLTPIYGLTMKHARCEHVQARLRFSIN
Cytochrome P450 3A4 (Homo sapiens), sequence (P08684 whole entry, looked up): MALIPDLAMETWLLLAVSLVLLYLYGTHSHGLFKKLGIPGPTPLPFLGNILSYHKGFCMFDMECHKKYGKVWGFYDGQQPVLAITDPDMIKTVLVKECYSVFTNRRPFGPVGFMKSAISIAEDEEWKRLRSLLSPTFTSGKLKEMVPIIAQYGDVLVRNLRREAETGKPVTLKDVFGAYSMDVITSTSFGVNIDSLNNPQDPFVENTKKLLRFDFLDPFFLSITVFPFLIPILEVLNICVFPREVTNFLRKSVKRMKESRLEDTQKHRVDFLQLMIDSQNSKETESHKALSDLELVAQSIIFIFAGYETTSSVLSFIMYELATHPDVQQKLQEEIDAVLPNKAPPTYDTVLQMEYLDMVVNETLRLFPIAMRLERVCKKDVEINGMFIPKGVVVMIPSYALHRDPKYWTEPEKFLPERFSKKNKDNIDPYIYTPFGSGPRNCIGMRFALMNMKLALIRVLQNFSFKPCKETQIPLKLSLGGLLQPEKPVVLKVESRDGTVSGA

With `Cc1ccc2c(c1)C(=O)OC2=O`, the Potency result in test [1], in test [2], in test [3], in [4], in test [5] and in test [6] was “inactive” each time. Besides, the Potency result in [7], in test [8], in test [9], in [10] and in test [11] was “inactive” each time.

On to `CCC/C=C/C=O`, for which the Potency entry in test [1], in [2], in test [3], in test [4], in test [5] and in [6] was “inactive” each time. The Potency result in test [9], in test [10] and in test [11] was “inactive” each time. Besides, in test [7], the Potency is 19.5 µM (active).

For the compound `CC(=O)Oc1c(C)c(C)c2c(c1C)CC[C@@](C)(CCC[C@H](C)CCC[C@H](C)CCCC(C)C)O2`, the Potency entry in test [2], in test [3], in test [4], in [5], in [6] and in test [13] was “inactive” each time. The Potency result in test [14], in [15], in test [7], in test [8], in test [9] and in test [10] was “inactive” each time. For the same compound, in test [11], the Potency entry is “inactive”. Also, the max activation in test [12] is -0.642% (inactive) and -1.19% (inactive).

On to `C=CCOC(=O)C(=C)C`, for which the Potency result in test [2], in test [3], in [4], in test [5], in test [6] and in test [15] was “inactive” throughout. Also, the Potency result in [7], in test [8], in [9], in test [10] and in [11] was “inactive” in each case.

With `Cc1ccc(S(=O)(=O)NCl)cc1`, the Potency result in test [2], in test [3], in test [4], in test [5], in test [6] and in test [13] was “inactive” each time. For the same compound, the Potency result in test [14], in test [7], in test [10] and in [11] was “inactive” each time. In test [12], the max activation was 4.18% (inactive). Also, the Potency result was “inactive and 75.1 µM (active)” in test [8]; “inactive and 75.1 µM (active)” in [9].

Take `CCCOCCO`: the Potency result in [2], in test [3], in test [4], in test [5], in [6] and in [7] was “inactive” in each case. The Potency entry in test [8], in [9], in test [10] and in [11] was “inactive” each time.

Regarding `CC(C)(C)c1cccc(C(C)(C)C)c1O`, the Potency entry in test [2], in test [3], in test [4], in test [5] and in [11] was “inactive” throughout. In addition, the Potency is 59.8 µM (active) and inactive in [6]; 55.1 µM (active) and inactive in test [7]; 39 µM (active) and 63.3 µM (active) in test [9]; 24 µM (active) in test [10].

These data come from PubChem BioAssay (Tox21).
